# Test results from PubChem BioAssay.
# Activity calls are given as the source filed them. Unless noted, how the calls were made is not given here.
# Key:
# [1] = tested on: Wnt5a (protein binding on small-molecule microarray); assay: Wnt5a binders on small-molecule microarray, primary screen, biophysical, 635/667 nm fluorescence (AID 1142); conditions: 635 nm fluorescence, higher = more signal;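 further: fluorescence read at 667 nm with signal to noise per printed feature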
# [2] = cell viability in Huh7 cells, primary screen, cytotoxicity control for HCV replication inhibitor project, CellTiter-Glo luminescence, basal, 48 h (AID 1143); conditions: Huh7 HCV replicon, higher = more signal, called active from +8 up or from −8 down;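 further: Huh7 hepatoma cells carrying a hepatitis C replication reporter with no stimulus; test concentration not given here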
# [3] = P. aeruginosa biofilm formation inhibitors, primary screen, PAO1 strain, BacTiter-Glo luminescence, LB-PBS (AID 1144); conditions: 12 h, higher = more signal
# [4] = CREB reporter modulators without forskolin, primary screen, cell-based, PC12, CRE-LacZ reporter, unstimulated (AID 1145); conditions: no forskolin, luminescence, 4.5 h, higher = more signal, called active from +8 up or from −8 down
# [5] = CREB reporter modulators under forskolin, primary screen, cell-based, PC12, CRE-LacZ reporter, forskolin-stimulated (AID 1146); conditions: luminescence, 4.5 h, higher = more signal, called active from +8 up or from −8 down;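 further: PC12 cells with 6xCRE LacZ reporter stimulated by forskolin 10 µM; beta-galactosidase reporter signal reflecting CREB driven transcription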
# [6] = biological target: Streptavidin (Streptomyces avidinii) (UniProt P22629); assay: streptavidin binders on small-molecule microarray, primary screen, artefact control for SMM compound annotation, biophysical, 635/667 nm fluorescence (AID 1147); conditions: streptavidin binding, higher = more signal;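 further: signal reflects streptavidin binding to arrayed compounds as a control protein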
# Sequence of Streptavidin (Streptomyces avidinii) (P22629 whole entry, looked up): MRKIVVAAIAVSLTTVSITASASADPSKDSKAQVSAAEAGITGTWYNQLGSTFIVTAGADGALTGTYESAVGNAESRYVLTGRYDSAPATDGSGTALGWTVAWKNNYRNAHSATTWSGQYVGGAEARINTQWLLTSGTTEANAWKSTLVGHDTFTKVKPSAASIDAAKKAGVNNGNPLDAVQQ
# [7] = small-molecule binders of probe aInhba, primary screen, biochemical, small-molecule microarray, 635/667 nm fluorescence (AID 1148); conditions: higher = more signal;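 further: score merges 667nm spot fluorescence with signal-to-noise for antibody binding to printed compounds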
# Torsin-1A (Homo sapiens) [8] = biological target: Torsin-1A (Homo sapiens) (UniProt O14656); assay: torsin A binders from cell lysate, primary screen, small-molecule microarray, wild-type, 635/667 nm (AID 1149); conditions: COS7 hTOR1A-WT lysate, 635 nm fluorescence, higher = more signal
# Sequence of Torsin-1A (Homo sapiens) (O14656 whole entry, looked up): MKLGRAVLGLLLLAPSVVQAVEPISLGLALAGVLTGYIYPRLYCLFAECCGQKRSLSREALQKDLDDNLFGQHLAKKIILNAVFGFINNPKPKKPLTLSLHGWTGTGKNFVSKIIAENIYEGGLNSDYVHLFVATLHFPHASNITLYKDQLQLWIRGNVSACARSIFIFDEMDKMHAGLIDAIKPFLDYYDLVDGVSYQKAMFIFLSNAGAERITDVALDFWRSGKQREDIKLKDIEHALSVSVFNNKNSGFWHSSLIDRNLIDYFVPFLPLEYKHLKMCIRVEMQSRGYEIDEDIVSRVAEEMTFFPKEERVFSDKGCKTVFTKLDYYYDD
# Torsin-1A (Homo sapiens) [9] = biological target: Torsin-1A (Homo sapiens) (UniProt O14656); assay: small-molecule binders of mutant TOR1A in lysate, primary screen, cell lysate, small-molecule microarray, COS7 lysate, 635/667 nm fluorescence (AID 1150); conditions: COS7 hTOR1A mutant lysate, 635 nm fluorescence, higher = more signal;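 further: score pools 667 nm emission and signal to noise measuring lysate protein binding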
# [10] = tested on: Sonic hedgehog protein (Shh); assay: small-molecule binders of Shh protein, primary screen, biochemical, small-molecule microarray, 635/667 nm fluorescence (AID 1151); conditions: small-molecule microarray binding, 635 nm fluorescence; higher = more signal;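 further: Shh protein binding to compounds spotted on small-molecule microarray slides; score combines spot fluorescence intensity with signal-to-noise across triplicate slides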
Structure (SMILES),composite z-score [1],z-score [2],z-score [3],z-score [4],z-score [5],composite z-score [6],composite z-score [7],composite z-score (Torsin-1A (Homo sapiens) [8]),composite z-score (Torsin-1A (Homo sapiens) [9]),composite z-score [10]
COC(=O)CC=C[C@H](C)[C@@H](OCc1cccc(Br)c1)[C@@H](C)[C@H](OC)C1CCCCC1,-0.375,0.137 (inactive),0.781 (inactive),-1.05 (inactive),-1.25 (inactive),-0.243,-0.128,0.312,-0.119,0.341
CCOC(=O)[C@H](Cc1ccccc1)NC(=O)OC1CC(CCC2CC(CC)=NO2)OC2(CCCC(COC(=O)NCCC(C)C)O2)C1 (stereo not given in full),0.0453,-0.24 (inactive),0.636 (inactive),0.105 (inactive),0.703 (inactive),0.851,-0.154,-0.182,0.225,0.135
C[C@@H](c1ccccc1)N1C(=O)[C@H]2[C@H]3[C@H](O)[C@H](O)CC(=NOCc4ccccc4)[C@H]3CC[C@H]2C1=O,-0.0159,-0.416 (inactive),0.576 (inactive),0.0687 (inactive),0.0517 (inactive),0.587,-0.183,-0.0911,0.651,0.378
COC(=O)[C@@H]1CC[C@H](C)[C@@H](c2ccc(C)cc2)N1C(=O)c1ccc(C=NO[C@@H](C)c2cn([C@H](CO)Cc3ccccc3)nn2)cc1,0.408,-2.15 (inactive),0.476 (inactive),5.32 (inactive),-0.216 (inactive),0.279,-0.024,0.243,0.634,0.738
CCCNC(=O)OC[C@H]1O[C@H](c2ccccc2)C=C[C@@H]1Oc1ccc(OC)cc1,-0.0663,-0.234 (inactive),0.404 (inactive),0.735 (inactive),-0.353 (inactive),1.48,-0.0719,-0.131,0.144,0.0199
C[C@@H]1CC[C@H]2C(=O)O[C@@H](COc3ccc(C(C)(C)C)cc3)CN2[C@@H]1c1ccc(Br)cc1,-0.176,0.301 (inactive),0.256 (inactive),0.764 (inactive),0.403 (inactive),-0.259,-0.0987,-0.351,-0.188,-0.445
O=C1C[C@@H](O)[C@@H](O)[C@@H]2[C@@H]3C(=O)N(C[C@@H]4CCCO4)C(=O)[C@@H]3CC[C@@H]12,0.191,0.149 (inactive),-0.213 (inactive),0.246 (inactive),0.287 (inactive),0.622,0.0956,0.232,0.206,0.678
CCOC(=O)NN=C1C[C@@H](O)[C@@H](O)[C@@H]2[C@@H]3C(=O)N([C@@H](C)c4ccccc4)C(=O)[C@@H]3CC[C@@H]12,0.229,0.261 (inactive),-0.353 (inactive),-0.475 (inactive),-0.14 (inactive),-0.468,-0.0313,2.58,2.5,1.37
CCOC(=O)NN=C1C[C@@H](O)[C@@H](O)[C@@H]2[C@@H]3C(=O)N(c4ccc(F)cc4F)C(=O)[C@@H]3CC[C@@H]12,0.0054,0.176 (inactive),0.449 (inactive),-0.0211 (inactive),0.34 (inactive),0.309,-0.016,0.308,0.12,0.219
O=C1[C@H]2[C@H]3[C@H](O)[C@H](O)CC(=NO[C@@H]4O[C@H](CO)[C@@H](O)[C@H](O)[C@H]4O)[C@H]3CC[C@H]2C(=O)N1c1cccc(Oc2ccccc2)c1,0.162,-0.31 (inactive),0.257 (inactive),-0.838 (inactive),-0.462 (inactive),0.528,-0.0846,0.625,0.367,1.09
COC(=O)C1=C(C)N(Cc2ccccc2)[C@]23O[C@](C(=O)OC)(C(=O)N2[C@@H]1c1ccccc1)C(C(=O)OC)=C3C(=O)OC,0.256,-4.08 (inactive),-1.25 (inactive),1.92 (inactive),-1.61 (inactive),0.252,0.095,0.199,0.454,0.657
C[C@@H](c1ccccc1)N1C(=O)[C@H]2[C@H]3[C@H](O)[C@H](O)CC(=NO[C@@H]4O[C@H](CO)[C@@H](O)[C@H](O)[C@H]4O)[C@H]3CC[C@H]2C1=O,0.189,0.573 (inactive),-0.104 (inactive),-0.294 (inactive),0.845 (inactive),0.152,-0.142,0.225,0.249,0.457
CCCNC(=O)OC[C@H]1O[C@H](CCON=C(C)CCC(=O)OC[C@H]2O[C@H](c3ccccc3)C=C[C@@H]2Oc2ccc(OC)cc2)C=C[C@@H]1Oc1ccc(OC)cc1,-0.109,-1.13 (inactive),-0.665 (inactive),-0.478 (inactive),0.913 (inactive),0.728,-0.125,-0.694,-0.243,-0.137
O=C(NN=C1C[C@@H](O)[C@@H](O)[C@@H]2[C@@H]3C(=O)N(C4CCCCC4)C(=O)[C@@H]3CC[C@@H]12)OCc1ccccc1,-0.03,0.0845 (inactive),1.15 (inactive),1.79 (inactive),0.0171 (inactive),-0.225,-0.384,0.205,-0.0666,-0.364
C#CCCCON=C1C[C@@H](O)[C@@H](O)[C@@H]2[C@@H]3C(=O)N(C(C)(C)C)C(=O)[C@@H]3CC[C@@H]12,0.0416,0.536 (inactive),0.945 (inactive),0.785 (inactive),0.262 (inactive),0.0462,-0.0762,-0.196,0.348,-1.22
CO[C@@H]1COC(=O)[C@@H](C)NC(=O)CC=C[C@@H](C)[C@H](NS(=O)(=O)c2ccc(C)cc2)COC(=O)[C@H](C)NC(=O)CC=C[C@H]1C,-0.0222,0.806 (inactive),0.829 (inactive),0.881 (inactive),-0.314 (inactive),-0.967,-0.218,1.31,0.584,1.33
CCOC(=O)[C@H](CC(C)C)NC(=O)CCC1CC(OC(=O)NCc2ccc3c(c2)OCO3)CC2(CCCC(COC(=O)NCC3CCCCC3)O2)O1 (stereo not given in full),0.222,-1.86 (inactive),-0.0968 (inactive),-0.0732 (inactive),0.389 (inactive),0.354,0.0471,0.0886,0.392,1.52
CC(C)CON=C1C[C@@H](O)[C@@H](O)[C@@H]2[C@@H]3C(=O)N(c4ccc(F)cc4F)C(=O)[C@@H]3CC[C@H]12,0.0062,-0.86 (inactive),-0.359 (inactive),-1.29 (inactive),-0.907 (inactive),0.9,-0.243,0.224,-0.0086,1.25
O=C1[C@H]2[C@H]3[C@H](O)[C@H](O)CC(=NOCc4ccccc4)[C@@H]3CC[C@H]2C(=O)N1c1ccc(F)cc1F,-0.0167,-1.69 (inactive),-1 (inactive),-0.469 (inactive),-0.445 (inactive),0.0494,-0.104,-0.111,-0.153,0.068
O=C1C[C@@H](O)[C@@H](O)[C@@H]2[C@@H]3C(=O)N(Cc4ccccc4)C(=O)[C@@H]3CC[C@@H]12,0.19,0.398 (inactive),-0.593 (inactive),1.06 (inactive),0.113 (inactive),0.413,0.0391,0.498,0.35,0.772
CCOC(=O)C1=NO[C@@]2(C=C(Br)C3(OCCCO3)[C@H]3O[C@H]32)C1,0.4,0.164 (inactive),0.208 (inactive),-0.258 (inactive),0.572 (inactive),1.45,-0.0313,0.712,0.332,0.959
C=CC[C@@H]1C=C[C@H](ON=C2[C@H]3CCn4c(=O)n(-c5ccccc5)c(=O)n4[C@H]3[C@H](O)[C@@H]3O[C@H]23)[C@@H](CO)O1,0.132,1.17 (inactive),-0.0199 (inactive),0.164 (inactive),0.312 (inactive),0.43,-0.0736,-0.207,0.369,0.23
C[C@@H]1C=CCC(=O)OC[C@H]2O[C@@H](C=C[C@@H]2O)[C@H](C)C=CCC(=O)OC1,0.0051,-1.05 (inactive),-1.11 (inactive),0.344 (inactive),-0.812 (inactive),-0.224,-0.206,2.73,1.98,2.16
CCOC(=O)[C@H](CC(C)C)NC(=O)CCC1CC(OC(=O)NCc2cccc3ccccc23)CC2(CCCC(COC(=O)NCc3cccc(C(F)(F)F)c3)O2)O1 (stereo not given in full),-0.0645,-0.0149 (inactive),-0.658 (inactive),0.288 (inactive),-0.274 (inactive),0.626,-0.0872,0.27,0.261,0.258
CCc1cc2c(nc1CC)CCN(CCC(C)=NOC[C@H]1O[C@H](c3ccccc3)C=C[C@@H]1Oc1ccc(OC)cc1)C2,-0.363,-4.11 (inactive),-1.57 (inactive),5.73 (inactive),0.28 (inactive),2.21,-0.0093,0.15,0.274,0.839
